TGFb SMAD3 inh: blocks TGF-b signaling. HepG2 CAGA-GFP TGF-b/SMAD3 reporter, GFP fluorescence, 18 h; TGF-beta stimulated, 500 pg/mL final. Potency, µM (top dose mostly 46.1 µM), inactives show top-dose activity, negative = inhibition, usual class: inhibitors. 410,000 tested, 1.2% active. AID 588855; note: % is set by controls: 0 for no effect and ±100 for the full control effect; nearly all actives have a fitted effect of over 65% in size
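Cell-based qHTS in HEPG2 carrying a CAGA-GFP Smad reporter; compounds added before 500 pg/mL final TGF-beta, 18 h incubation at 37 degrees C, GFP fluorescence quantified per cell by imaging cytometry.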
TDP1 cell noCPT: qHTS for Inhibitors of human tyrosyl-DNA phosphodiesterase 1 (TDP1): qHTS in cells in absence of CPT | DT40 Tdp1-/- hTDP1 cells, no CPT, ATP luminescence, 48 h | Potency, µM (doses to about 46.2 µM), inactives show at the top dose activity change, negative = growth inhibition, actives largely listed as inhibitors | 420,000 tested, 15% active; note: % is set by controls: 0 for no effect and ±100 for the full control effect; nearly all actives have a fitted effect of over 55% in size
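Cells were dispensed at 400 per well, compounds added by pin tool, plates incubated ≥48 hr at 37 °C, then CellTiter-Glo added for 30 min at room temperature before luminescence reading. Line: DT40 Tdp1-/- complemented with hTDP1; camptothecin omitted.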
HepG2 viability: counter-screen for TGF-b inhibitors: cytotoxicity in HepG2 cells | Potency, µM (series often up to 46.1 µM), for the others: at the highest dose activity change, negative = cytotoxicity, actives largely listed as cytotoxic | AID 588856 | HepG2 CAGA-GFP viability, ATP luminescence, 18 h | 410,000 tested, 0.76% active
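CellTiter-Glo luminescence gave cytotoxicity after 18 hours at 37 degrees C. The cells were HepG2 CAGA-GFP in 1% FBS DMEM, stimulated with 500 pg/mL TGF-beta after compound addition. %Activity was normalised to no-cell wells (complete cell-killing) and DMSO (no toxicity), and curves were fitted and classified.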
DT40 TDP1 CPT: DT40-hTDP1 cell growth loss with CPT; chicken DT40 Tdp1-/-;hTDP1 cells + 20 nM CPT, ATP luminescence, 48 h; Potency, µM (series often up to 46.2 µM), inactives show at the top dose activity change, negative = growth inhibition, hits mostly inhibitors; 420,000 tested, 12% active; AID 686979; note: % is set by controls: 0 for no effect and ±100 for the full control effect; nearly all actives have a fitted effect of over 55% in size
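Cell growth measured by CellTiter-Glo luminescence after a minimum 48 h, 37 C compound exposure with 20 nM CPT in Tdp1-knockout DT40 cells stably expressing hTDP1, seeded 400/well; qHTS titration format.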
HT1080 IDH1KD tx: toxicity to HT-1080 IDH1 knockdown cells (counter line). AID 686971. HT-1080 IDH1 knockdown viability, ATP luminescence, 48 h. 360,000 tested, 2% active. Potency, µM (doses to about 46.1 µM), inactives show top-dose activity, negative = toxicity, most hits filed as cytotoxic;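 note: 0% = DMSO wells and -100% = cell-free medium wells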
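In this qHTS, HT-1080 cells depleted of IDH1 are exposed for 48 h at 37 °C to compound titrations. Toxicity is scored from CellTiter-Glo luminescence, with DMSO as full viability and medium alone as none.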
HT1080NT lethal: kills 2HG-producing HT-1080-NT fibrosarcoma cells; 360,000 tested, 1.6% active; AID 686970; HT-1080-NT fibrosarcoma viability, CellTiter-Glo ATP luminescence, 48 h; Potency, µM (titrated, usually from 46.1 µM), inactives show at the highest dose activity, negative = less viability, usual class: cytotoxic;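 note: NT is the 2HG producing partner of a matched IDH1 knockdown line; 0% = DMSO-treated cells and -100% = media-only wells without cells; nearly all actives have a fitted effect of over 55% in size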
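Fibrosarcoma NT cells, 750 per well in 5% FBS RPMI, were exposed to compound for 48 hours. Viability: CellTiter-Glo luminescence.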
Starred values were filed as active, the others as inactive; ? = inconclusive; . = no result given; ! = not confirmed by another sample; [ ] = another dose, or the depositor's remark. Most compounds without a hit are left out; they make up all but 17% or so of the library. Calls come from the whole dose curve; as a rule, active = well fitted curve in the direction sought with a large enough effect; inconclusive = small, poorly fitted or top-dose-only effect, or another doubt; inactive = no such curve, though single readings can be large; an effect the other way counts as inactive or inconclusive. Potency is the fitted concentration of half-maximal effect.

SMILES | TGFb SMAD3 inh | TDP1 cell noCPT | HepG2 viability | DT40 TDP1 CPT | HT1080 IDH1KD tx | HT1080NT lethal
CC(=O)Nc1ccc(S(=O)(=O)Nc2nc3ccccc3nc2Nc2ccc(O)c(C(=O)O)c2)cc1 | 1% | 7% | -4% | 16% | 0% | 19%
Cc1cc(C(=O)CSc2nnnn2C)c(C)n1CCc1ccc(F)cc1 | -7% | -6% | -3% | 4% | ? | ?
CCCCN1CN(Cc2ccccc2)CNC1=S | 3% | ? | 2% | 18µM* | -2% | -5%
COc1ccc(CCn2c(=N)c(C(=O)NCC3CCCO3)cc3c(=O)n4ccccc4nc32)cc1 (configuration not stated) | 5% | 8.2µM* | -3% | 5.8µM* | 1% | -2%
CC(C)C[C@H]1CN(CCCC[C@H]2CNC(=O)C(=O)N2CCC2CCCCC2)C(=O)C(=O)N1CCc1ccccc1 | . | 18µM* | . | ? | 29% | 26%
Cc1cc(Cl)nc2c(C(C)C)cccc12 | 4% | ? | 3% | ? | 9% | 3%
COc1ccc(Cl)cc1C(=O)N(Cc1nc(-c2cccc(C)c2)no1)C(C)C | ? | 6.5µM* | -22% | 6.5µM* | -6% | 0%
Cc1nn(C)c2c1c(C(F)(F)F)cc(=O)n2Cc1ccc(Br)cc1F | 8% | 0% | -27% | -3% | . | .
CC(=O)Nc1cc(-c2ccc(F)cc2)cn2c(-c3ccc(S(C)(=O)=O)cc3)cnc12 | 4% | 16µM* | 5% | ? | 0% | -22%
Cc1nc(C(F)(F)F)c(C(=O)N/N=C(\N)c2ccccn2)s1 | -21% | 4.1µM* | -12% | 13µM* | 16µM* | ?
C[C@H]1C=CC(=O)C[C@H]1c1c(F)cccc1Cl | 3% | . | 9% | . | . | .
CC(C(=O)Nc1ccc(C(=O)O)cc1)N1C(=O)c2ccccc2C1=O (configuration not stated) | -24% | -8% | -2% | -18% | 9% | 10%
COc1cccc(-n2c(-c3ccccc3F)nc3c(cnn3-c3ccc(C)cc3)c2=O)c1 | ? | 12µM* | -1% | 16µM* | . | .
CC(=O)N1c2ccc(S(=O)(=O)NCC3CCC(C(=O)N4CC(C)CC(C)C4)CC3)cc2CC1C (configuration not stated) | ? | 13µM* | -38% | 16µM* | 0% | -16%
c1csc(-c2nc(NCC3CCCO3)c3ccccc3n2)c1 (configuration not stated) | -15% | ? | -19% | ? | -11% | -13%
CC(C)C(NS(=O)(=O)c1ccc2c(c1)oc(=O)n2C)C(=O)NCCc1ccc(Cl)cc1 (configuration not stated) | 3% | -15% | 8% | -6% | . | .
CCC(Sc1nc2sc(C(=O)OC)c(C)c2c(=O)n1N)C(=O)N(CC)CC (configuration not stated) | -24% | 13µM* | -1% | ? | 6% | 4%
O=C(Nc1ccc2nn(-c3ccc(Cl)cc3)nc2c1)c1cc2ccccc2o1 | -3% | -10% | 6% | 0% | . | .
COc1ccc(C2(CO)OC(CO)C(O)C2O)cc1 (configuration not stated) | -4% | ? | 2% | ? | -22% | -1%
Fc1ccccc1Cc1noc(CN2CCC(OCc3cccnc3)CC2)n1 | -12% | 23µM* | -4% | ? | 0% | 0%
CCOc1cc(CN2CCCC(N3CCN(c4ccc(F)cc4)CC3)C2)ccc1OC (configuration not stated) | 11% | ? | -15% | 16µM* | 0% | -4%
Cc1cc(C)c2oc(C(=O)Nc3ccc(S(=O)(=O)Nc4ncccn4)cc3)cc(=O)c2c1 | 5% | -11% | 0% | -15% | . | .
CCOc1ccc(NC(=O)c2oc3ccccc3c2NC(=O)Cc2ccc(OC)c(OC)c2)cc1 | -39% | ? | -20% | ? | . | .
Nc1nc(NCc2ccc(F)cc2)c2[nH]cnc2n1 | -23% | -13% | -5% | -3% | . | .
CN(C(=O)c1c2c(nc3ccccc13)C(=O)N(C1CCCCC1)C2)c1ccc(F)cc1 | 29% | -6% | -1% | -12% | . | .
SMILES | TGFb SMAD3 inh | TDP1 cell noCPT | HepG2 viability | DT40 TDP1 CPT | HT1080 IDH1KD tx | HT1080NT lethal
COc1ccccc1N1CCN(/N=C/C(Cl)=C/c2ccccc2)CC1 | -19% | 16µM* | -7% | 26µM* | -12% | -2%
CC1=CC(C)(C)N=C(Nc2nc(C)c3cc(C)cc(C)c3n2)N1 | ? | 16µM* | -47% | 15µM* | -4% | -4%
CCOc1ccc(NC(=S)Nc2ccc(OCc3ccccc3)cc2)cc1 | 8% | -23% | 18% | ? | 7% | 4%
CC(C)c1ccc(C(=O)NC(=S)NCc2cccnc2)cc1 | -9% | 16µM* | -25% | ? | -9% | -14%
Cc1ccc(C)c(NC(=O)Cn2cc(C(=O)C3CC3)c3ccccc32)c1 | -15% | ? | -17% | ? | -21% | -12%
COC(=O)CSc1nc(N2CCCCC2)c2c(c1C#N)CCCC2 | ? | 23µM* | -57% | ? | -6% | -10%
CC1CCN(C(=O)c2ccc(S(=O)(=O)Cc3cccc(F)c3)c([N+](=O)[O-])c2)CC1 | -5% | ? | -31% | ? | -8% | -11%
OC[C@@H]1[C@@H](c2ccc(Cl)cc2)C(c2cccc(Cl)c2)=NN1c1ccccc1 | 11µM* | 13µM* | 13µM* | 21µM* | -28% | ?
COc1ccc(S(=O)(=O)N2CC(C(=O)O)Oc3ccccc32)cc1 (configuration not stated) | 1% | -19% | -4% | -4% | 0% | 9%
CN(C1CCCCC1)S(=O)(=O)c1ccc(NC(=O)C2CCCCC2)cc1 | ? | 21µM* | -14% | 16µM* | ? | -11%[9.24 µM]
O=C(Nc1cc(S(=O)(=O)N2CCOCC2)ccc1N1CCCCC1)c1ccc(Cl)cc1 | -21% | 13µM* | -4% | 18µM* | -2% | 0%
CCOc1ccc(CCNC(=O)c2nn(C)c3c2CSc2ccccc2-3)cc1 | ? | ? | -20% | 16µM* | . | .
COc1ccc(S(=O)(=O)N2CCCCCC2)cc1C(=O)N(C)CC(=O)Nc1ccccc1Br | 23% | 9.2µM* | -2% | ? | -1% | -2%
O=C(c1ccc([N+](=O)[O-])cc1)N(Cc1ccc(Br)cc1)N1C(=O)CCCC1=O | 0% | -5% | 4% | -19% | 4% | 23%
COc1cccc(C(=O)N2CCN(c3ccccn3)CC2)c1 | -14% | -3% | 1% | -15% | 28% | 17%

High-throughput results (PubChem BioAssay)
